In PubChem BioAssay AID1159580 (chemical genetic matrix, 2015):
“And” between values parts separate entries of the source, which are not always exact repeats. Equal values may be shown once. The whole screen tested about 5,500 compounds, of which about 2,000 (36%) were called active. Another 18% or so got no clear call; they are omitted. No stated cut-off is given here; in the data, active means normalized growth mostly below about 0.91 (no sharp cut-off); inconclusive means no clear call, values can overlap the other calls; inactive means mostly above about 0.92. This is one part of the list.

Test: chemical genetic growth profiling, strain panel (AID 1159580);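 further: tested at 20 µM; growth read once vehicle control cultures reached saturation at 30 °C; 1 = growth at the plate median or of vehicle wells; lower values mean less growth of the strain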
Conditions: S. cerevisiae deletion strains, growth OD

Measured: normalized growth

CN(C)CCOC(=O)C(c1ccccc1)C1(O)CCCC1 (stereo not drawn)
inactive: locus YAL013W, strain DEP1, hits give low values 1.01 | locus YAL021C, strain ccr4, hits give low values 0.987 | locus YAL026C, strain drs2, hits give low values 1.03 | locus YAL030W, strain snc1, hits give low values 0.99 | locus YBL061C, strain skt5, hits give low values 0.995 | locus YBR009C, strain hhf1, hits give low values 1 | locus YBR021W, strain FUR4, hits give low values 0.991 | locus YBR023C, strain chs3, hits give low values 1 | locus YBR171W, strain sec66, hits give low values 0.97 | locus YBR229C, strain ROT2, hits give low values 0.998 | locus YBR231C, strain swc5, hits give low values 0.972 | locus YBR279W, strain paf1, hits give low values 0.992 | locus YCL011C, strain gbp2, hits give low values 1.01 | locus YCL016C, strain dcc1, hits give low values 1.03 | locus YCL029C, strain bik1, hits give low values 1.02 | locus YCL061C, strain MRC1, hits give low values 0.993 | locus YCL069W, strain vba3, hits give low values 0.991 | locus YCR088W, strain abp1, hits give low values 0.981 | locus YDL005C, strain med2, hits give low values 0.991 | locus YDL035C, strain GPR1, hits give low values 1.01 | locus YDL040C, strain nat1, hits give low values 0.974 | locus YDL074C, strain BRE1, hits give low values 1.02 | locus YDL101C, strain DUN1, hits give low values 0.998 | locus YDL185W, strain tfp1, hits give low values 1.01 | locus YDL192W, strain arf1, hits give low values 1.02 | locus YDR001C, strain nth1, hits give low values 0.963 | locus YDR069C, strain doa4, hits give low values 0.99 | locus YDR101C, strain arx1, hits give low values 1 | locus YDR137W, strain rgp1, hits give low values 1.04 | locus YDR150W, strain NUM1, hits give low values 0.998 | locus YDR159W, strain sac3, hits give low values 1.01 | locus YDR162C, strain NBP2, hits give low values 1.01 | locus YDR195W, strain ref2 0.925 | locus YDR297W, strain sur2, hits give low values 0.981 | locus YDR318W, strain mcm21, hits give low values 1.01 | locus YDR334W, strain swr1, hits give low values 0.984 | locus YDR335W, strain msn5, hits give low values 0.985 | locus YDR388W, hits give low values 1.01 | locus YDR392W, strain spt3, hits give low values 1.08 | locus YDR502C, strain sam2, hits give low values 1.02 | locus YEL003W, strain gim4, hits give low values 0.978 | locus YEL037C, strain rad23, hits give low values 0.984 | locus YEL061C, strain CIN8 (second series), hits give low values 0.984 | locus YEL061C, strain CIN8, hits give low values 1 | locus YER015W, strain faa2, hits give low values 0.999 | locus YER016W, strain bim1, hits give low values 1.01 | locus YER110C, hits give low values 1.02 | locus YER111C, strain swi4, hits give low values 0.971 | locus YER155C, strain BEM2 (second series), hits give low values 1 | locus YER155C, strain BEM2, hits give low values 0.996 | locus YER167W, strain BCK2, hits give low values 1 | locus YFR010W, strain ubp6, hits give low values 0.962 | locus YGL078C, strain dbp3, hits give low values 1.01 | locus YGL086W, strain mad1, hits give low values 1.02 | locus YGL167C, strain pmr1, hits give low values 0.974 | locus YGL173C, strain kem1, hits give low values 0.989 | locus YGL227W, strain vid30, hits give low values 0.988 | locus YGL240W, strain doc1, hits give low values 0.963 | locus YGL248W, strain PDE1, hits give low values 1.01 | locus YGL253W, strain hxk2, hits give low values 1 | locus YGR135W, strain pre9, hits give low values 1.03 | locus YGR252W, strain gcn5, hits give low values 0.964 | locus YHR013C, strain ard1, hits give low values 1.02 | locus YHR027C, strain rpn1, hits give low values 1.01 | locus YHR030C, strain SLT2, hits give low values 1 and 0.988 | locus YHR079C, strain IRE1 (second series), hits give low values 1.01 | locus YHR079C, strain IRE1, hits give low values 1 | locus YHR094C, strain hxt1, hits give low values 1.02 | locus YHR129C, strain ARP1, hits give low values 1 | locus YHR142W, strain chs7, hits give low values 0.985 | locus YHR200W, strain rpn10, hits give low values 1.02 | locus YIL066C, strain RNR3, hits give low values 1.01 | locus YIL073C, strain SPO22, hits give low values 1.02 | locus YIL125W, strain kgd1, hits give low values 1.01 | locus YIR030C, strain dcg1, hits give low values 1.03 | locus YJL092W, strain hpr5, hits give low values 0.981 | locus YJL095W, strain BCK1 (second series), hits give low values 0.996 | locus YJL095W, strain BCK1, hits give low values 1.02 and 0.991 | locus YJL115W, strain asf1, hits give low values 0.97 | locus YJL129C, strain trk1, hits give low values 0.96 | locus YJL134W, strain LCB3, hits give low values 1 | locus YJL154C, strain vps35, hits give low values 0.972 | locus YJL164C, strain tpk1, hits give low values 1.01 | locus YJL166W, strain qcr8, hits give low values 0.978 | locus YJL168C, strain set2, hits give low values 1.01 | locus YJL187C, strain SWE1 (second series), hits give low values 1.02 | locus YJR043C, strain POL32, hits give low values 1.01 | locus YJR066W, strain TOR1, hits give low values 0.995
